According to PubChem BioAssay (Tox21):
“And” between values parts separate entries of the source, which are not always exact repeats. Equal values may be shown once. The source made the active and inactive calls. Unless noted, the call rests on the fitted dose curve; in most records, active means well fitted curve in the direction sought with a large enough effect in the repeat runs; inconclusive means weak or mixed curves; inactive means no such curve, though single readings can be large; an effect the other way counts as inactive or inconclusive.

Tests used:
[1] = qHTS assay to identify small molecule antagonists of the thyroid receptor (TR) signaling pathway (AID 743065); further: nearly all actives have a fitted effect of over 55% in size; further: potency means the concentration at half of the fitted maximal effect
Outline: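 GH3.TRE-Luc rat pituitary cells carrying two TR response elements driving luciferase were plated for 4 h, given compound plus 1 nM T3 (final), and incubated 23.5 h at 37 C. ONE-Glo luminescence measured reporter inhibition; CellTiter-Fluor fluorescence tracked cytotoxicity.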

[2] = test system: thyroid hormone receptor (rat, GH3 cells); assay: qHTS assay to identify small molecule agonists of the thyroid receptor (TR) signaling pathway (AID 743066; calls by dose curve)
[3] = qHTS assay to identify small molecule antagonists of the estrogen receptor alpha (ER-alpha) signaling pathway - cell viability counter screen (AID 743074; calls by dose curve; further: nearly all actives have a fitted effect of over 45% in size; further: potency means the concentration at half of the fitted maximal effect)
[4] = qHTS assay to identify small molecule antagonists of the estrogen receptor alpha (ER-alpha) signaling pathway using the BG1 cell line - cell viability counter screen (AID 743081);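 further: compound given together with 17beta-estradiol as the ER stimulus; nearly all actives have a fitted effect of over 45% in size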; further: potency means the concentration at half of the fitted maximal effect
Aromatase (Homo sapiens) = Aromatase (Homo sapiens) (UniProt P11511); assay: qHTS assay to identify aromatase inhibitors (AID 743083); further: nearly all actives have a fitted effect of over 55% in size; further: potency means the concentration at half of the fitted maximal effect
Chain of Aromatase (Homo sapiens) (P11511 whole entry, looked up): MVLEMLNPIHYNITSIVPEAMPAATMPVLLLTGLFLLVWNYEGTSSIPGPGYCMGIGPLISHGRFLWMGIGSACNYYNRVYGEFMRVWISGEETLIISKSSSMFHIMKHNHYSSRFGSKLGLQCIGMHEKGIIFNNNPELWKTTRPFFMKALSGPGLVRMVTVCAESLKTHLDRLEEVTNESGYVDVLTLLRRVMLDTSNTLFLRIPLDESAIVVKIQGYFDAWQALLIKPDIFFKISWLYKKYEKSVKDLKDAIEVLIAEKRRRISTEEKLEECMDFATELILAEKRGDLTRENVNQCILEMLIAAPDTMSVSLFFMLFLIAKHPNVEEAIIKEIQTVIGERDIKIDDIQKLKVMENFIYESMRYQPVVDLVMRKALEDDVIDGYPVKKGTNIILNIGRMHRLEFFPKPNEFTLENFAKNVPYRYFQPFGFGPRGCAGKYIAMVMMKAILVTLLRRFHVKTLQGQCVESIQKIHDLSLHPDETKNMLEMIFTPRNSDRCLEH

[5] = qHTS assay to identify aromatase inhibitors - cell viability counter screen (AID 743084);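 further: cells stimulated with testosterone during compound exposure; nearly all actives have a fitted effect of over 55% in size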; further: potency means the concentration at half of the fitted maximal effect
[6] = target: Aryl hydrocarbon receptor (Homo sapiens) (UniProt P35869); assay: qHTS assay to identify small molecule that activate the aryl hydrocarbon receptor (AhR) signaling pathway (AID 743085); further: nearly all actives have a fitted effect of over 15% in size; further: potency means the concentration at half of the fitted maximal effect;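 on activation: HG2L7.5c1 human HepG2 liver cells with stably integrated DRE-driven firefly reporter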
Chain of Aryl hydrocarbon receptor (Homo sapiens) (P35869 whole entry, looked up): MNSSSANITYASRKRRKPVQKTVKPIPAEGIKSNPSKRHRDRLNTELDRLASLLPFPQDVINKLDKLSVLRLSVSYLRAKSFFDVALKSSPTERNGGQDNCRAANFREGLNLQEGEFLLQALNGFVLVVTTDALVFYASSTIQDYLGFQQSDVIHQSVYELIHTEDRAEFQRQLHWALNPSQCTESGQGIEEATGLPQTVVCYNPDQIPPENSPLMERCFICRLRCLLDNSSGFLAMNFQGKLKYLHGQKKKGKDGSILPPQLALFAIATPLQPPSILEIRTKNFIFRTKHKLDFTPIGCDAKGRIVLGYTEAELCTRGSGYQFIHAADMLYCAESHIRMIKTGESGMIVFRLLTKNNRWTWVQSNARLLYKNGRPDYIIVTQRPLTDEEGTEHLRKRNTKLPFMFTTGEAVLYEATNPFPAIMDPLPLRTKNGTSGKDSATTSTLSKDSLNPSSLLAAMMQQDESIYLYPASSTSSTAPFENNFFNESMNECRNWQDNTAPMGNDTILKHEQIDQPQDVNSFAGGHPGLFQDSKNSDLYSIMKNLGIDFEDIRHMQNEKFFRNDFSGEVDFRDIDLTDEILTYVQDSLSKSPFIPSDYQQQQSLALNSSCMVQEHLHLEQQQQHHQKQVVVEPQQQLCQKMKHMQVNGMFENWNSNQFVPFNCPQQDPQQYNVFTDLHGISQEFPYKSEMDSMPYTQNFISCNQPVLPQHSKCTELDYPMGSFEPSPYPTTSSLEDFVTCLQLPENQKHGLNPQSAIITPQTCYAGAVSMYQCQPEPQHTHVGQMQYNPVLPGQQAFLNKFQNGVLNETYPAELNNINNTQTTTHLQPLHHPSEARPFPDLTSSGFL
Outline: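 AhR agonist activity is inferred from enhanced light output of a DRE-controlled firefly luciferase reporter in HepG2 cells, measured with ONE-Glo following 24 h treatment at 37C.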

[7] = qHTS assay to identify small molecule that activate the aryl hydrocarbon receptor (AhR) signaling pathway - cell viability counter screen (AID 743086); further: nearly all actives have a fitted effect of over 45% in size; further: potency means the concentration at half of the fitted maximal effect
Outline: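 HepG2-AhR-luc (HG2L7.5c1) cells, 4000/well, were preincubated 5 h at 37C, exposed to compound in qHTS format for 24 hr at 37C, then given CellTiter-Fluor for 30 min; viability was read as fluorescence in the reporter wells.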

[8] = target: Peroxisome proliferator-activated receptor gamma (Homo sapiens) (UniProt P37231); assay: qHTS assay to identify small molecule agonists of the peroxisome proliferator-activated receptor gamma (PPARg) signaling pathway (AID 743094; active means well fitted activation curve with a large enough effect in the signal ratio in the repeat runs, not every such curve was filed as active; inconclusive means weak or mixed curves, or effect the other way; inactive means no such curve, though single readings can be large or run the other way; the % refers to the signal ratio)
Chain of Peroxisome proliferator-activated receptor gamma (Homo sapiens) (P37231 whole entry, looked up): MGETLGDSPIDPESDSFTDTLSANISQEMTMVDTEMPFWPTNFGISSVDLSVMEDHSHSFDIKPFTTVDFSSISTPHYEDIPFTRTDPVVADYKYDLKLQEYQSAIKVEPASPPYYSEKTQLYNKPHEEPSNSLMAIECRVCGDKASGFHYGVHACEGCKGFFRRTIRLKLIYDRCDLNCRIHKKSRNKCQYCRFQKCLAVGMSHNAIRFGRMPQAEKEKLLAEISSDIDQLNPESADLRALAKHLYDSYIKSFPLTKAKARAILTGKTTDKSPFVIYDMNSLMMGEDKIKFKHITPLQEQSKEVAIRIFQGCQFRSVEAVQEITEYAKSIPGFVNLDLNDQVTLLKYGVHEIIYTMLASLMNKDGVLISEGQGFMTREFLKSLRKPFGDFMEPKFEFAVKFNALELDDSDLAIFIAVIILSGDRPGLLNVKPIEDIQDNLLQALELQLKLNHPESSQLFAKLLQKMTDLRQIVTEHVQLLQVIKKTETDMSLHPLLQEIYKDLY
Outline: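 Agonist activity was taken from a beta-lactamase reporter (FRET substrate, 1 h at room temperature) in HEK293H cells carrying a PPARg UAS-bla construct. Compounds in DMSO were incubated 17 h at 37C after a 5 h cell pre-incubation.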

[9] = target: Peroxisome proliferator-activated receptor gamma (Homo sapiens) (UniProt P37231); assay: qHTS assay to identify small molecule antagonists of the peroxisome proliferator-activated receptor gamma (PPARg) signaling pathway (AID 743191; calls by dose curve; further: nearly all actives have a fitted effect of over 30% in size; further: potency means the concentration at half of the fitted maximal effect)
Outline: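 GeneBLAzer PPARg UAS-bla HEK293H cells carrying a UAS-driven beta-lactamase reporter were plated at 3000 cells/well, preincubated 5 h at 37C, then given compound for 17 h at 37C; LiveBLAzer B/G FRET substrate was read after 1 h at room temperature.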

[10] = qHTS assay to identify small molecule antagonists of the peroxisome proliferator-activated receptor gamma (PPARg) signaling pathway - cell viability counter screen (AID 743194); further: nearly all actives have a fitted effect of over 55% in size; further: potency means the concentration at half of the fitted maximal effect
Outline: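 PPARg-UAS-bla HEK293H cells were plated, rested 5 h at 37 C, then treated with compounds plus rosiglitazone (50 nM final) for 17 h at 37 C; viability was then read by CellTiter-Glo luminescence after 30 min at room temperature.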

[11] = qHTS assay for small molecule agonists of the antioxidant response element (ARE) signaling pathway (AID 743202; active means well fitted activation curve with a large enough effect in the signal ratio in the repeat runs, not every such curve was filed as active; inconclusive means weak or mixed curves, or effect the other way; inactive means no such curve, though single readings can be large or run the other way; the % refers to the signal ratio; further: potency means the concentration at half of the fitted maximal effect)
Outline: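 Steps: seed ARE-bla HepG2 cells (2,000/well); incubate 5 h at 37 C; add compounds by pin tool; incubate 16 h at 37 C; add FRET substrate; read fluorescence after 2 h at RT.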

[12] = qHTS assay for small molecule agonists of the antioxidant response element (ARE) signaling pathway - cell viability counter screen (AID 743203; calls by dose curve; further: nearly all actives have a fitted effect of over 55% in size; further: potency means the concentration at half of the fitted maximal effect)
Outline: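 Viability counter screen: CellTiter-Glo luminescence, read after 30 min at room temperature, in ARE-bla HepG2 wells. Compound exposure lasted 16 h at 37C/5% CO2, following a 5 h pre-incubation of the cells after plating.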

[13] = qHTS assay for small molecule activators of the heat shock response signaling pathway - cell viability counter screen (AID 743209); further: nearly all actives have a fitted effect of over 50% in size; further: potency means the concentration at half of the fitted maximal effect
Outline: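 Cytotoxicity counter screen run in the same wells as the heat-shock bla reporter assay: HeLa HSE-bla cells, 5 h compound exposure at 37 C, viability read by CellTiter-Glo luminescence.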

[14] = target: Estrogen receptor (Homo sapiens) (UniProt P03372); assay: qHTS assay to identify small molecule agonists of the estrogen receptor alpha (ER-alpha) signaling pathway (AID 743075; calls by dose curve)
Chain of Estrogen receptor (Homo sapiens) (P03372 whole entry, looked up): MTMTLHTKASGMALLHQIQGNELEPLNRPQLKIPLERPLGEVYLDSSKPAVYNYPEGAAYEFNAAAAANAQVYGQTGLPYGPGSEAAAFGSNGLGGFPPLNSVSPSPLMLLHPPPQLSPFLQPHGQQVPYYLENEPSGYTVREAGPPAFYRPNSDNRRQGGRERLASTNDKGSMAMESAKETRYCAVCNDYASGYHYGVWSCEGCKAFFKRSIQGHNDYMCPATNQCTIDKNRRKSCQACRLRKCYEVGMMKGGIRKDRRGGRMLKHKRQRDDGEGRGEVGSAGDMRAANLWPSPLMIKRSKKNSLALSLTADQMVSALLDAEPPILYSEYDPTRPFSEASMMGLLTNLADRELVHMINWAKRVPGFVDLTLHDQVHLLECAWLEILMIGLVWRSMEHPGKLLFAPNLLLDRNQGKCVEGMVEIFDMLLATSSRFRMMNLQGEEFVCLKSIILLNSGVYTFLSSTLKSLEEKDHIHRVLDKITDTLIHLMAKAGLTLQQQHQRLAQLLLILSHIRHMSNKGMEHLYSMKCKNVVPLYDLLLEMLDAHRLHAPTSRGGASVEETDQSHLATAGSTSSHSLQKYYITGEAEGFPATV

[15] = qHTS assay to identify small molecule agonists of the peroxisome proliferator-activated receptor delta (PPARd) signaling pathway - cell viability counter screen (AID 743211); further: nearly all actives have a fitted effect of over 55% in size; further: potency means the concentration at half of the fitted maximal effect
Outline: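 qHTS cell viability: PPARd-bla HEK293H; 17 h cpd, 37C; CellTiter-Glo, luminescence at 30 min RT.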

[16] = target: Estrogen receptor (Homo sapiens) (UniProt P03372); assay: qHTS assay to identify small molecule agonists of the estrogen receptor alpha (ER-alpha) signaling pathway using the BG1 cell line (AID 743079); settings: BG1Luc4E2 cells, ERE-luciferase agonist, 22 h; activation: at 70.3 µM (top of the series); further: nearly all actives have a fitted effect of over 20% in size; further: potency means the concentration at half of the fitted maximal effect
[17] = qHTS assay to identify small molecule antagonists of the estrogen receptor alpha (ER-alpha) signaling pathway using the BG1 cell line (AID 743080; calls by dose curve;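 further: BG1 cells stimulated with 17beta-estradiol alongside compound; nearly all actives have a fitted effect of over 25% in size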); settings: BG1Luc4E2 ERE-luciferase antagonist mode, luminescence; activity change, negative = inhibition: at 70.3 µM (top of the series)
Outline: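 BG1Luc4E2, endogenous ER-alpha, 4xERE-luc; 5 d charcoal-stripped FBS, phenol red free; 24 h plating; cpd + 17beta-estradiol 21.5 h, 37 C/5% CO2; CellTiter-Fluor viability 30 min, then ONE-Glo luciferase 30 min RT.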

[18] = qHTS assay for small molecule activators of the heat shock response signaling pathway (AID 743210; active means well fitted activation curve with a large enough effect in the signal ratio in the repeat runs, with a control signal flat, not every such curve was filed as active; inconclusive means weak or mixed curves; the % refers to the signal ratio;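 further: HeLa cells with beta-lactamase reporter driven by heat shock elements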)
Outline: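 Activation of heat shock element-controlled beta-lactamase expression is measured in HeLa cells by LiveBLAzer FRET fluorescence, with compound exposure lasting 5 h at 37 C and substrate loading 2.5 h at room temperature.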

[19] = target: Estrogen receptor (Homo sapiens) (UniProt P03372); assay: qHTS assay to identify small molecule antagonists of the estrogen receptor alpha (ER-alpha) signaling pathway (AID 743069; active means well fitted curve in the direction sought with a large enough effect in the signal ratio in the repeat runs, not every such curve was filed as active; inconclusive means weak or mixed curves, or effect the other way; inactive means no such curve, though single readings can be large or run the other way; the % refers to the signal ratio; further: potency means the concentration at half of the fitted maximal effect)
Outline: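 Screening used a UAS-driven beta-lactamase reporter integrated into HEK293 cells expressing ER-alpha, stimulated with 17beta-estradiol alongside test compounds over 18 hr at 37C; signal came from LiveBLAzer B/G FRET fluorescence.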

Measured: Potency

C/C=C/C=N/NC(=O)c1ccncc1
active: [6] 9.44 µM | [11] 6.68 µM | [13] 18.8 µM
inactive: [1] | [2] | [3] | [4] | Aromatase (Homo sapiens) | [5] | [7] | [8] | [9] | [10] | [12]

COC(=O)[C@]1(C)CCC[C@@]2(C)[C@H]1CC=C1C=C(C(C)C)CC[C@@H]12
active: [1] 43.3 µM | [10] 54.9 µM | [11] 61.1 µM
inactive: [2] | [3] | [4] | [7] | [12]

CCC(C)c1cc([N+](=O)[O-])cc([N+](=O)[O-])c1OC(=O)OC(C)C (stereo unspecified)
inactive: [2] | [6]
active: [1] 21.7 µM | Aromatase (Homo sapiens) 61.1 µM | [5] 54.5 µM | [7] 43.3 µM | [10] 49 µM | [12] 24.3 µM | [13] 21.9 µM

c1cc(OCC2CO2)cc(OCC2CO2)c1 (stereo unspecified)
active: [1] 7.63 µM | [5] 48.2 µM | [11] 30.4 µM
inactive: [2] | [14] | [4] | [10] | [12] | [13]

CCCCCCC(C)Nc1ccc(Nc2ccccc2)cc1 (stereo unspecified)
active: [1] 43.3 µM | [13] 49 µM | [15] 43.6 µM
inactive: [2] | [4] | Aromatase (Homo sapiens) | [5] | [7] | [8] | [12]

Cc1ccc2ccc3cccc4ccc1c2c34
inactive: [1] | [2] | [14] | [16] | [17] | [4] | Aromatase (Homo sapiens) | [5] | [6] | [7] | [8] | [9] | [10] | [11] | [12] | [13] | [18]

C=C1C(C)(C)[C@@]2(Cl)C(Cl)[C@]1(Cl)C(Cl)(Cl)C2(Cl)Cl (stereo partly specified)
active: [1] 23.9 µM | Aromatase (Homo sapiens) 60 µM | [11] 7.56 µM | [15] 38.2 µM
inactive: [2] | [4] | [6] | [7] | [8]

CCN(CC)CCOc1ccc(C(O)(Cc2ccc(Cl)cc2)c2ccc(C)cc2)cc1 (stereo unspecified)
active: [1] 7.5 µM | [19] 23.9 µM [inconclusive] | Aromatase (Homo sapiens) 29.8 µM | [7] 29.8 µM | [10] 29.8 µM | [12] 21.1 µM | [15] 10.6 µM
inactive: [14] | [17] | [4] | [5] | [6] | [13]

CCCCOc1ccc(C(=O)CCN2CCCCC2)cc1
inactive: [19] | [3] | [14] | [4] | Aromatase (Homo sapiens) | [5] | [7] | [9] | [10] | [13]
active: [1] 3.59 µM | [16] 4.52 µM | [12] 26.6 µM | [15] 11.9 µM

C=CC(=C)CCC=C(C)C
inactive: [1] | [2] | [3] | [4] | Aromatase (Homo sapiens) | [5] | [7] | [8] | [10] | [12] | [13]

CC(C)OC(=O)c1cc(C(=O)OC(C)C)cc([N+](=O)[O-])c1
inactive: [1] | [2] | [5] | [7] | [12] | [13]

O=C1c2c(O)ccc(O)c2C(=O)c2c(NCCNCCO)ccc(NCCNCCO)c21
inactive: [2] | [3] | [4] | [6]
active: [1] 0.507 µM | Aromatase (Homo sapiens) 9.02 µM | [15] 29.8 µM

CCN(CC)CCNc1ccc(CO)c2sc3ccccc3c(=O)c12
active: [1] 1.06 µM | [19] 30.1 µM [inconclusive] | [4] 13.3 µM | [6] 0.531 µM | [7] 6.68 µM | [12] 6.68 µM | [15] 18.8 µM
inactive: [3] | [14] | Aromatase (Homo sapiens) | [5] | [13] | [18]

CNC(=O)c1cc(Oc2ccc(NC(=O)Nc3ccc(Cl)c(C(F)(F)F)c3)cc2)ccn1
inactive: [14] | [6] | [13]
active: [1] 5.96 µM | [19] 6.01 µM [inconclusive] | [3] 21.3 µM | Aromatase (Homo sapiens) 11.9 µM | [5] 23.7 µM | [7] 18.8 µM | [9] 10.6 µM | [10] 18.8 µM | [15] 15 µM

Nc1ccc2cc3ccc(N)cc3nc2c1
active: [1] 5.31 µM and 3.06 µM | Aromatase (Homo sapiens) 16.8 µM and 6.11 µM | [6] 11.9 µM and 6.11 µM | [12] 24.3 µM and 29.8 µM | [13] 43.6 µM
inactive: [2] | [3] | [18] | [15]
